# Compound activity: PubChem BioAssay, several laboratories
# MITF TRPM1 inh: reduces MITF-dependent TRPM1 promoter luciferase signal; SK-MEL-5 TRPM1 promoter luciferase, 24 h; inhibition, % at 12.5 µM; 0.83% of 330,000 active;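 active = mean inhibition across replicates of 60% or more, whatever share of single replicates reaches that level; inconclusive = some that reach 60%, reason not given; inactive = mean inhibition across replicates below 60%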
# KKLEB tox: counter-screen for CF NF-kB inhibitors: cytotoxicity; KKLEB CF airway cells viability, ATPlite luminescence, overnight; stronger effect = lower value; cells stimulated with P. aeruginosa culture filtrate; activity change (cytotoxicity), % at 5 µM; 0.36% of 360,000 active; AID 602141;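 active = corrected activity change at or below -50% at 5 µM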
# HIF-2a block: HIF-2a inhibition; 786-0 RCC cells HIF-2a reporter, luciferase luminescence, overnight; inhibition, % at 18.8 µM; 0.72% of 360,000 active; AID 624352;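 active = inhibition of the luminescence signal of 40% or more relative to plate controls, in a single-dose primary screen at 18.75 µM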
# Shn3 inh set2: Schnurri-3 reporter inhibition in Clone20 osteoblasts; Clone20 osteoblast Shn3 3'UTR firefly luciferase, 24 h; inhibition, % at 12.5 µM; 0.52% of 360,000 active;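 active = mean inhibition of at least 75% with every replicate also reaching 75%; inconclusive = mean inhibition at least 75% but some replicate below; inactive = mean inhibition below 75%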;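 also: 0% = median of neutral control wells and 100% = pilot-screen positive control compound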
# Peg3 prom inh: Peg3 promoter activity inhibition; HeLa PEG-Prom luciferase reporter, luminescence, overnight; inhibition, % at 20 µM; 1.7% of 360,000 active;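 active = inhibition of at least 50% at 20 µM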
# CF NFkB block: inhibitors of cystic fibrosis induced NF-kB. KKLEB NF-kB-GFP reporter, PAF-induced, GFP fluorescence overnight. inhibition, % at 5 µM. 0.86% of 360,000 active. AID 588850;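 active = at least 50% inhibition at 5 µM, scaled per plate between neutral and stimulator controls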;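 also: PAF is a Pseudomonas aeruginosa culture filtrate used as stimulus; plate controls were PAF-stimulated DMSO wells for no effect and unstimulated DMSO wells for full effect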
# Mdm2 MdmX conf: confirmation of inhibitors of human Mdm2/MdmX interaction, set 2; AID 504601; shares compounds with HIF-2a block; SaOS-2 split-luciferase Mdm2/MdmX complementation, luminescence; 99% of 740 active; inhibition, % at 8 µM;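 active = mean inhibition of the luminescence signal across two replicates at or above 26 percent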
# Target sequence (O15151 whole entry, looked up): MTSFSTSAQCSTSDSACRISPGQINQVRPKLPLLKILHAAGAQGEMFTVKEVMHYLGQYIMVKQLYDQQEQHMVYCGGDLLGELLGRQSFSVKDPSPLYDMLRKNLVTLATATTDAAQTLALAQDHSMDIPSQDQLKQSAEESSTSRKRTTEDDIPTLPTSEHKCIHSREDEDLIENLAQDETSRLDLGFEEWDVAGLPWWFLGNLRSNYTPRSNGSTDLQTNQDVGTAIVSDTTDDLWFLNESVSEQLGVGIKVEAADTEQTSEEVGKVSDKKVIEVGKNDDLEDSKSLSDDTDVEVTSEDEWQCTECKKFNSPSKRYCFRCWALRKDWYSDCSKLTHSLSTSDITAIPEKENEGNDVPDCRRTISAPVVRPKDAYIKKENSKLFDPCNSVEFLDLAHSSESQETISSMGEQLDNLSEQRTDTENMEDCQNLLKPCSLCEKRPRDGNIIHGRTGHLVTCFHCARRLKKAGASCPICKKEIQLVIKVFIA
# Target sequence (Q00987 whole entry, looked up): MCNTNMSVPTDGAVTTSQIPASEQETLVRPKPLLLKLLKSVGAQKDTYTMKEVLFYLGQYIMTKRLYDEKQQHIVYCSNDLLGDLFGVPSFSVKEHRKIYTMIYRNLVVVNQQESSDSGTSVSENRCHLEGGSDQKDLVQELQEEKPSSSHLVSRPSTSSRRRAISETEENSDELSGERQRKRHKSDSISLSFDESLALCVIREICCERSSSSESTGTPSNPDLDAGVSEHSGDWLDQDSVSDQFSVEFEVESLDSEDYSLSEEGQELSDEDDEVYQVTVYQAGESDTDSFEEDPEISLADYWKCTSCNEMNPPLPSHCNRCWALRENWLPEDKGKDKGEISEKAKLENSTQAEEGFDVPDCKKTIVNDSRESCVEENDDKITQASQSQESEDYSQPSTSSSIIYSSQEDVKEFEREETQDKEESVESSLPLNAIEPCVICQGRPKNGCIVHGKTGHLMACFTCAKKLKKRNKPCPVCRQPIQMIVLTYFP
# HIF-2a inh conf: confirmation of HIF-2a inhibitors | 786-0 RCC cells, HIF-2a luciferase reporter luminescence, overnight | 56% of 1,800 active | shares compounds with HIF-2a block | inhibition, % at 18.8 µM | AID 651580;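 active = mean inhibition across four replicates of at least 40 percent at the single tested concentration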
# HIF-1a counter: inhibits HIF-1a reporter, a counter-screen for HIF-2a inhibitors; inhibition, % at 18.8 µM; MiaPaCa-2 HIF-1a luciferase reporter, desferoxamine, overnight; shares compounds with HIF-2a block; 72% of 1,800 active;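 active = mean inhibition of the reporter signal across four replicates at the single tested dose of 50% or more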
# Numbers without * were called inactive; ? = inconclusive; / = no result shown. A selection: hits, their analogues and other compounds. The true share with any hit is near 2.8%.
SMILES,MITF TRPM1 inh,KKLEB tox,HIF-2a block,Shn3 inh set2,Peg3 prom inh,CF NFkB block,HIF-2a inh conf,HIF-1a counter,others
CCOC(=O)c1nnc(-c2cccs2)nc1Oc1ccc(Cl)cc1,5,0,42*,-1,27,-6,24,17,
OCC1(CO)CCCC(CO)(CO)C1O,2,18,1,14,-1,-7,/,/,
CCC1CSC(=Nc2ccc(C)cc2)N1C(=O)CN1C(=O)NC2(CCCC2)C1=O (stereo not drawn),-33,-28,-102,-114,-87,27,/,/,
COc1ccc(C(=O)N/N=C/c2c[nH]c3ccccc23)cc1,-6,0,-151,-16,-76,-5,/,/,
Cc1cccc(CS(=O)(=O)c2nnc([C@H](Cc3ccccc3)NC(=O)OC(C)(C)C)o2)c1,75*,-22,8,97*,106*,69*,/,/,Mdm2 MdmX conf=103*
O=Cc1ccc(-c2cccs2)s1,-9,-19,44*,-6,-89,3,52*,-13,
CCOc1ccc(/C=C/[N+](=O)[O-])c2ccccc12,84*,-23,89*,95*,99*,7,39,105*,
CSc1nc(C2CC2)cc(-c2cccs2)c1C#N,22,-63*,51*,4,57*,94*,35,32,
Cc1ccc(F)c([C@H]2[C@H]3C=CC[C@@H](C)[C@@H]3C(=O)N2Cc2ccccc2)c1,-28,-13,42*,-36,30,47,31,21,
CCCc1nc2ccc(C)cn2c1Cc1ccc(C)cc1,/,-9,-228,-9,-331,8,/,/,
Cn1c(=O)c([N+](=O)[O-])c(Cl)c2ccccc21,95*,-50*,97*,97*,105*,72*,83*,106*,
CCN(c1ccccc1)S(=O)(=O)c1ccc(Cl)c(NC(=O)Nc2ccc(Cl)cc2C#N)c1,9,-14,-90,21,9,28,/,/,Mdm2 MdmX conf=103*
COC(=O)COc1ccc(NC(=O)C(c2ccccc2)c2ccccc2)cc1,8,-1,88*,4,7,4,34,-10,
CC1CC(C)(C)Nc2ccc(OC(=O)c3ccco3)cc21 (stereo not drawn),35,5,45*,51,-16,12,62*,71*,
Nc1cc(OC(=O)c2ccc(F)cc2)nn1S(=O)(=O)c1ccccc1,0,0,53*,4,16,5,-8,5,
CCCSc1cc(NCCOC(C)=O)c([N+](=O)[O-])c2nonc12,4,-10,24,4,14,-15,/,/,
COC(=O)CCSC(=S)N1CCOCC1,-26,8,-6,6,-5,7,/,/,
N=c1n(CC(=O)c2ccc(Br)cc2)c2ccccc2n1Cc1ccccc1,90*,-24,-9,36,99*,-9,/,/,Mdm2 MdmX conf=102*
C=CCSC(=C(C#N)C#N)c1cc2c([nH]1)CCCC2,39,-14,66*,47,94*,18,9,106*,
Cc1ccc(Cl)cc1NC(=O)c1cc2ccccc2cc1O,72*,-55*,-143,73,2,51*,/,/,Mdm2 MdmX conf=101*
Cc1ccc2nc(-c3cc(-c4ccccc4)no3)cn2c1,31,-6,-32,49,11,-4,/,/,
CC(C)(C)c1ccc(-c2noc(CCC(=O)NCc3ccco3)n2)cc1,83*,-5,85*,19,-189,5,92*,-45,
CCOc1ccc(-c2cc(CCCC(=O)Nc3cc(OC)ccc3OC)no2)cc1,49,21,57*,25,-38,-11,79*,52*,
CCOc1cc(/C=N/Nc2cccc(C(=O)O)c2)ccc1OC(=O)c1ccccc1,91*,10,87*,65,65*,-13,90*,-33,
Cc1c(CCC(=O)O)c(=O)oc2cc(OCc3ccccc3Br)ccc12,5,-13,78*,-9,2,36,92*,52*,
SMILES,MITF TRPM1 inh,KKLEB tox,HIF-2a block,Shn3 inh set2,Peg3 prom inh,CF NFkB block,HIF-2a inh conf,HIF-1a counter,others
CCc1ccc(NC(=O)c2cnn3ccccc23)cc1,51,-17,50*,20,37,4,68*,75*,
COc1cc(OC)c(S(=O)(=O)Nc2ccc(C(=O)O)cc2)cc1S(=O)(=O)Nc1ccc(C(=O)O)cc1,8,2,16,-17,3,13,/,/,
CCCC(=O)Nc1nc(C)c(-c2csc(Nc3ccc(Cl)cc3)n2)s1,22,-4,3,24,1,34,/,/,
CCOC(=O)C1CCCN(C(=O)c2cc(C)n(C(C)(C)C)n2)CC1 (stereo not drawn),/,-14,13,-9,-1,-11,/,/,
CCO/N=C(\C)c1c(O)c2ccccc2n(C)c1=O,3,10,-2,-21,16,-5,/,/,
COCCCNC(=O)CCc1c(C)nc2c(c(C)nn2-c2ccccc2)c1C,5,-1,20,-18,8,5,/,/,
COc1ccc(Cl)cc1C(=O)Nc1ccc(NC(C)=O)cc1,1,2,-23,-19,-11,-9,/,/,
CCCCOc1cccc2c(=O)n(CC(=O)Nc3ccc4c(c3)OCCO4)ccc12,/,-7,-24,4,-1,9,/,/,
O=C(Cn1ncc(Cl)c(Cl)c1=O)NC(=O)NC1CCCCC1,115*,-64*,84*,74,89*,90*,92*,106*,Mdm2 MdmX conf=101*
Cc1ccc(C(=O)OCn2ncc(Cl)c(Cl)c2=O)cc1,105*,-94*,92*,91*,102*,92*,98*,107*,
CCOc1ncccc1C(=O)OC(C)C(=O)Nc1ccc(Cl)cn1 (stereo not drawn),2,-15,10,6,4,36,/,/,
